According to PubChem BioAssay (NCATS):
Values joined by “and” are separate entries in the source; they are usually repeats but may differ in a detail not shown here. Equal values may be shown once. Inconclusive results are not listed. Where a call stands in place of a potency, no number is given. A number with no mark means an inactive call. Active and inactive are the calls of the source. Calls follow the shape of the dose curve; as a rule, active = well fitted curve in the direction sought with a large enough effect; inconclusive = small, poorly fitted or top-dose-only effect, or another doubt; inactive = no such curve, though single readings can be large; an effect the other way counts as inactive or inconclusive.

Tests used:
[1] = Primary qHTS for inhibitors of nuclear receptor binding SET domain protein 2 (NSD2) in an isogenic RCH-ACV NSD2 p.E1099K mutant (9B) (AID 1645876); also: nearly all actives have a fitted effect of over 70% in size
[2] = Primary qHTS for inhibitors of nuclear receptor binding SET domain protein 2 (NSD2) in an RCH-ACV wild type WT cells (2C) (AID 1645877); also: nearly all actives have a fitted effect of over 70% in size
[3] = biological target: Glutathione peroxidase 1 (Homo sapiens) (UniProt P07203); assay: Primary qHTS Assay for Inhibitors of Recombinant Selenoprotein Glutathione Peroxidase 1 (GPX1) (AID 1845191); also: nearly all actives have a fitted effect of over 65% in size
Chain of Glutathione peroxidase 1 (Homo sapiens) (P07203 whole entry, looked up): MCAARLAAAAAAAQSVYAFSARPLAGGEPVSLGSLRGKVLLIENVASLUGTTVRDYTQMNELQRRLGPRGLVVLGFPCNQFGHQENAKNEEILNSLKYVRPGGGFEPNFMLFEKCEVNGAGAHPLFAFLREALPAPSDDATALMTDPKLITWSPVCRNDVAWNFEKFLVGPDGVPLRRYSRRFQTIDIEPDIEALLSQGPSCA
In short: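 GR-coupled assay: compounds preincubated 30 min at room temperature with GPX1, then reaction started with CHP; final 10 nM GPX1, 1 mM GSH, 0.5 mM CHP, 0.5 mM NADPH, 100 nM GR, 0.01% BSA, pH 7.5 Tris buffer. NADPH fluorescence (340/450 nm) read at 0 and 15 min.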
Potency is read from the fitted curve at half-maximal effect.

Row | Structure (SMILES) | Potency [1] | Potency [2] | Potency [3] | activity change, negative = viability loss [1] | activity change, negative = cell killing [2]
1 | CO/N=C(/C(=O)N[C@@H]1C(=O)N2C(C(=O)O)=C(Cn3ccc(=N)n3CCO)CS[C@H]12)c1csc(N)n1 | inactive | inactive | 8.06 µM (active) | – | –
2 | C[C@H]1O[C@@H](O[C@H]2CC[C@@]3(C)C(CC[C@]4(C)C3CC=C3C5CC(C)(C)CC[C@]5(C(=O)O)CC[C@]34C(=O)O)C2(C)C)[C@H](O)[C@@H](O)[C@@H]1O (some centres not stated) | inactive | inactive | inactive | – | –
3 | CC1(C)CC[C@]2(C(=O)O)[C@H](O)C[C@]3(C)C(=CCC4[C@@]5(C)CC[C@H](O[C@@H]6O[C@H](CO[C@@H]7OC[C@H](O)[C@H](O)[C@H]7O[C@@H]7OC[C@@H](O)[C@H](O)[C@H]7O)[C@@H](O)[C@H](O)[C@H]6O[C@@H]6O[C@H](CO)[C@@H](O)[C@H](O)[C@H]6O)C(C)(C)C5CC[C@]43C)[C@@H]2C1 (some centres not stated) | – | – | inactive | -4.67% [at 9.23 µM] | -6.47% [at 9.23 µM]
4 | CC1(C)CC[C@]2(C(=O)OC3OC(CO)C(O)C(O)C3O)CC[C@]3(C)C(=CCC4[C@@]5(C)CC[C@H](OC6OC(C(=O)O)C(O)C(OC7OC(CO)C(O)C(O)C7O)C6O)C(C)(C)C5CC[C@]43C)C2C1 (some centres not stated) | – | – | inactive | -3.97% [at 9.23 µM] | -7.21% [at 9.23 µM]
5 | CC(=O)O[C@@](C)(C(=O)/C=C/C(C)(C)O)[C@H]1[C@H](O)C[C@@]2(C)[C@@H]3CC=C4[C@@H](C=C(O)C(=O)C4(C)C)[C@]3(C)C(=O)C[C@]12C | 502 nM (active) | 282 nM (active) | inactive | – | –
6 | CC1=CC(=O)[C@H]2C(C)(C)CCC[C@]2(C)[C@@]1(O)CO | inactive | inactive | inactive | – | –
7 | CC(=O)N[C@H]1[C@H](O[C@H]2CC[C@@]3(C)C(CC[C@]4(C)C3CC=C3C5CC(C)(C)CC[C@]5(C(=O)O)[C@H](O)C[C@]34C)C2(C)C)O[C@H](CO[C@@H]2OC[C@H](O)[C@H](O)[C@H]2O[C@@H]2OC[C@@H](O)[C@H](O)[C@H]2O)[C@@H](O)[C@@H]1O (some centres not stated) | – | – | inactive | -10% [at 9.23 µM] | 3.06% [at 9.23 µM]
8 | COC(=O)CCC(=O)OC[C@]1(C)CCC[C@@]2(C)C3CC[C@]4(C)C=CC3(CCC12)C4 (some centres not stated) | inactive | inactive | inactive | – | –
9 | COc1c2c(c(C)c3c1C(=O)OC3)OC1(C)CC(O)C34OC(OC)(CC(OC(C)=O)C3(C)C1C2)OC4(C)C (configuration not stated) | inactive | inactive | inactive | – | –
10 | C=C1CC2C(C)(CCC(=O)O)C(C(C)(C)O)CCC2(C)C2C(=O)OC(C)(C(=O)OC)C(=O)C12C (configuration not stated) | inactive | inactive | inactive | – | –
11 | CC1(C)C[C@H](O)C[C@@]2(C)OC(=O)C=C12 | inactive | inactive | inactive | – | –
12 | CC(=O)N[C@@H](C(=O)O[C@H]1CCC(C)(C)[C@@H]2CCC3=C(COC3=O)[C@@]12C)C(C)C | inactive | inactive | inactive | – | –
13 | CC1=CC(=O)CC2C1(O)CCC(C)C21CC(c2ccoc2)OC1=O (configuration not stated) | inactive | inactive | inactive | – | –
14 | O=C1C=CC2OC(c3ccccc3)C(O)C2O1 (configuration not stated) | 5780 nM (active) | 4590 nM (active) | inactive | – | –
15 | CC1(C)CC2=C3C=CC4C5(C)CCC(O)C(C)(C)C5CCC4(C)C3(C)CCC2(C)C(O)C1 (configuration not stated) | inactive | inactive | inactive | – | –
16 | CN1CCN(c2ccc(C(=O)Nc3n[nH]c4ccc(Cc5cc(F)cc(F)c5)cc34)c(NC3CCOCC3)c2)CC1 | 3.25 µM (active) and 4.68 µM (active) and 6.51 µM (active) | 3.65 µM (active) and 4.17 µM (active) and 6.51 µM (active) | inactive | – | –
17 | CC(C)(O)C1CCC(C)(C2CCC3(C)C4CCC5C(C)(C(=O)OC6OC(CO)C(O)C(O)C6O)C(O)CC(O)C56CC46CCC23C)O1 (configuration not stated) | inactive | inactive | inactive | – | –
18 | C=C1[C@@H]2CC[C@@H]3[C@@](CCC4C(C(=O)O)(C(=O)O)C[C@@H](O[C@@H]5O[C@H](CO)[C@@H](O)[C@H](O)[C@H]5OC(=O)CC(C)C)C[C@]43C)(C2)[C@H]1O (some centres not stated) | inactive | inactive | inactive | – | –
19 | CC(C)=CCC[C@](C)(O[C@@H]1O[C@H](CO)[C@@H](O)[C@H](O)[C@H]1O)[C@H]1CC[C@]2(C)[C@@H]1[C@H](O)CC1[C@@]3(C)CC[C@H](O)C(C)(C)C3[C@@H](O[C@@H]3O[C@H](CO)[C@@H](O)[C@H](O)[C@H]3O)C[C@]12C (some centres not stated) | inactive | inactive | inactive | – | –
